Among the data in publication PMC7862700, “An all-to-all approach to the identification of sequence-specific readers for epigenetic DNA modifications on cytosine” are binding signal values, retold here.

Holding throughout (assay): DAPPL (digital affinity profiling via proximity ligation, sequencing); 10 mM Tris-HCl pH 7.5, 50 mM NaCl, 1 mM DTT, 4% glycerol, room temperature, 30 min; GST-TFs on glutathione beads, 16-mer random dsDNA library, 0.1% formaldehyde crosslink after washing; high values mean tight binding
One experiment concerns the target T1, FLI1 (Homo sapiens, UniProt Q01543 1-452).
T1 sequence: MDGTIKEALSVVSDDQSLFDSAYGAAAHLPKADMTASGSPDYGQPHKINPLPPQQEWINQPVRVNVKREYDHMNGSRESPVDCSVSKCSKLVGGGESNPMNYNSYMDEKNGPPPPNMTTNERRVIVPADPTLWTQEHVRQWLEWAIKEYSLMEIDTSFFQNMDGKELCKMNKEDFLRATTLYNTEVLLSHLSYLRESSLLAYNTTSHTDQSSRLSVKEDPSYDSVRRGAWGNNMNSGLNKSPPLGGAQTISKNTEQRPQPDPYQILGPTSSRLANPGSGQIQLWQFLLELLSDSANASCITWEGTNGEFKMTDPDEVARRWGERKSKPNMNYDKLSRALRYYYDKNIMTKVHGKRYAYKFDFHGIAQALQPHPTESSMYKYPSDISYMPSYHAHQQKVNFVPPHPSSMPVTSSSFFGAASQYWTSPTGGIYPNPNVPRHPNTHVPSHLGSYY
The conditions noted are these: protein: recombinant; tags: N-terminal GST; dsDNA, one strand shown. An outline of the steps:
(§1)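 Pools were built from human transcription factors expressed in yeast as GST fusions, captured on glutathione beads and DNA-barcoded, along with a tag-only sample. Incubation with 200 nmole of a 16-mer random double-stranded DNA library lasted 30 min at room temperature in Tris/NaCl/DTT/glycerol buffer, and was followed by washing, 0.1% formaldehyde crosslinking, proximity ligation, PCR amplification and Illumina NextSeq500 sequencing. Binding signal is the quotient of each hexamer's read frequency for a factor and its frequency for the tag-only sample.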

For a further experiment, the target named is T2, ELK1 (Homo sapiens, UniProt P19419 1-428).
T2 sequence: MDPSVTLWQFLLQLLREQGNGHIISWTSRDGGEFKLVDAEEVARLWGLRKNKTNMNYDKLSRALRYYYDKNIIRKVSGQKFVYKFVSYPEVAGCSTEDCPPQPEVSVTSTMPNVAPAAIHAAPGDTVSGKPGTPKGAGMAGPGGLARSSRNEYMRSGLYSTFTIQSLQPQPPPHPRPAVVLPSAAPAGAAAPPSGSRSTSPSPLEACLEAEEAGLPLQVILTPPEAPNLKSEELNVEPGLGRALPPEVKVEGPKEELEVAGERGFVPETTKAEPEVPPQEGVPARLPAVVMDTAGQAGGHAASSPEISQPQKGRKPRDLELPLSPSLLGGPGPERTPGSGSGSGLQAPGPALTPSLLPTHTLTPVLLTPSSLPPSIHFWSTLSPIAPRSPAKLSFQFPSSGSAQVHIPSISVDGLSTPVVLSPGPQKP
The conditions noted are these: protein: recombinant; tags: N-terminal GST; dsDNA, one strand shown. The method, boiled down: as §1

For the next experiment, the target named is T3, GABPA (Homo sapiens, UniProt Q06546 1-454).
T3 sequence: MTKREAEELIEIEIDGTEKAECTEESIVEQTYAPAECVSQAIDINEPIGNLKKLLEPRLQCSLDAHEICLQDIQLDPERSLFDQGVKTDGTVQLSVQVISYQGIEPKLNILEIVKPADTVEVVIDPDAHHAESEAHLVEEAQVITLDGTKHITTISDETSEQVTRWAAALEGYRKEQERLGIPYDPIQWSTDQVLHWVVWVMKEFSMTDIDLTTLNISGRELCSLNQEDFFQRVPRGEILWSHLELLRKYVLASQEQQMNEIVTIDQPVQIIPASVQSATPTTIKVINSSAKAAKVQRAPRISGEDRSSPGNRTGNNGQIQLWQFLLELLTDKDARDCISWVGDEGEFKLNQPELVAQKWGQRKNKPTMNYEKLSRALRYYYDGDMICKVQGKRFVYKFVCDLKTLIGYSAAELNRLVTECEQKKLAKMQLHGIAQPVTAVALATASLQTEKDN
The conditions noted are these: protein: recombinant; tags: N-terminal GST; dsDNA, one strand shown. The method, boiled down: as §1

The next experiment addresses T4, ERG (Homo sapiens, UniProt P11308 1-479).
T4 sequence: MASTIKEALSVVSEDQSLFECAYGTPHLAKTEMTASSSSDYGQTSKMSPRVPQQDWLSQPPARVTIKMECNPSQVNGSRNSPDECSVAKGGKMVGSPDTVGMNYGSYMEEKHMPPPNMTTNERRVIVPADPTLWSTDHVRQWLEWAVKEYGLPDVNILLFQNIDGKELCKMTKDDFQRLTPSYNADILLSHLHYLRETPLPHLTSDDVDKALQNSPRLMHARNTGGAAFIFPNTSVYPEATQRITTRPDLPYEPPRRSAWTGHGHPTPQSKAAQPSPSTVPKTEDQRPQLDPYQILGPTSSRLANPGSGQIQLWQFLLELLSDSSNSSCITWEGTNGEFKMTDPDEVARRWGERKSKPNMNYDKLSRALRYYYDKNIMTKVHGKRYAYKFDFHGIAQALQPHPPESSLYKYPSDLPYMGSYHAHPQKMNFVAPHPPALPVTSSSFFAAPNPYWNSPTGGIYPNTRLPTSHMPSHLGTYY
The conditions noted are these: protein: recombinant; tags: N-terminal GST; dsDNA, one strand shown. An outline of the steps:
as §1

Another experiment concerns the target ELF1 (Homo sapiens, UniProt P32519 1-619). The conditions noted are these: protein: recombinant; tags: N-terminal GST; dsDNA, one strand shown. The method, boiled down:
as §1

Another experiment has as its target T5, EHF (Homo sapiens, UniProt Q9NZC4 1-300).
T5 sequence: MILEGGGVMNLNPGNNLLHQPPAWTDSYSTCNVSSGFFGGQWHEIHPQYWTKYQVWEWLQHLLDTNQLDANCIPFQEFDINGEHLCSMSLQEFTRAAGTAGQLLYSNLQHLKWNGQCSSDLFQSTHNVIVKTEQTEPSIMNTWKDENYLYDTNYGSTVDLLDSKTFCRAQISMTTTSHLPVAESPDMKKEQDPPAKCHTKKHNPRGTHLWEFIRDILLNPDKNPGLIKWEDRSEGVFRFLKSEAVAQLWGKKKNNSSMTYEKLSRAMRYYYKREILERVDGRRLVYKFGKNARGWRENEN
The conditions noted are these: protein: recombinant; tags: N-terminal GST; dsDNA, one strand shown. The method, boiled down:
as §1

The target of another experiment is SPI1 (Homo sapiens, UniProt P17947 1-270). The conditions noted are these: protein: recombinant; tags: N-terminal GST; dsDNA, one strand shown. An outline of the steps:
as §1

The next experiment deals with SPIB (Homo sapiens, UniProt Q01892 1-262). The conditions noted are these: protein: recombinant; tags: N-terminal GST; dsDNA, one strand shown. An outline of the steps: as §1
The next experiment addresses T6, ELK3 (Homo sapiens, UniProt P41970 1-407).
T6 sequence: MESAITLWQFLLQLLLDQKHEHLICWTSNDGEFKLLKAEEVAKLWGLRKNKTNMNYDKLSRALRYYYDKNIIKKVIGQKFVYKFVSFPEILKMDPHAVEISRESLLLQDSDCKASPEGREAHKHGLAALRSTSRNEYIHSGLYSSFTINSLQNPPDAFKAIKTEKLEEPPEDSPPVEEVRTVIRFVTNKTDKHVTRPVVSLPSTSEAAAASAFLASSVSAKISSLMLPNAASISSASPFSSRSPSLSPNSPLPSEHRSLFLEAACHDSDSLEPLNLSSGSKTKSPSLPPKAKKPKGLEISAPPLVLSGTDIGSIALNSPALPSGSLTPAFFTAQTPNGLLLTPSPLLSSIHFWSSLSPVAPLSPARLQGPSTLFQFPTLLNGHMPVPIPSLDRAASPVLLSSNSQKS
The conditions noted are these: protein: recombinant; tags: N-terminal GST; dsDNA, one strand shown. An outline of the steps: as §1

The target of another experiment is T7, FEV (Homo sapiens, UniProt Q99581 1-238).
T7 sequence: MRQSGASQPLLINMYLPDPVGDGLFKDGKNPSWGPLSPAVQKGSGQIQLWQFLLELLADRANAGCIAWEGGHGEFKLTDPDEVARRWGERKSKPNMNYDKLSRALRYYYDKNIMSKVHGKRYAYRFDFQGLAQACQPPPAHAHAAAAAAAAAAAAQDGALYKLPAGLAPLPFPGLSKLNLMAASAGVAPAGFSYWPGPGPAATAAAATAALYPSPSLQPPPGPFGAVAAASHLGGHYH
The conditions noted are these: protein: recombinant; tags: N-terminal GST; dsDNA, one strand shown. The method, boiled down: as §1

A further experiment addresses ETV5 (Homo sapiens, UniProt P41161 1-510). The conditions noted are these: protein: recombinant; tags: N-terminal GST; dsDNA, one strand shown. An outline of the steps:
as §1

The target in another experiment is HSF1 (Homo sapiens, UniProt Q00613 1-529). The conditions noted are these: protein: recombinant; tags: N-terminal GST; chain copies: 3; dsDNA, one strand shown. The method, boiled down:
as §1

The next experiment deals with T8, SPIC (Homo sapiens, UniProt Q8N5J4 1-248).
T8 sequence: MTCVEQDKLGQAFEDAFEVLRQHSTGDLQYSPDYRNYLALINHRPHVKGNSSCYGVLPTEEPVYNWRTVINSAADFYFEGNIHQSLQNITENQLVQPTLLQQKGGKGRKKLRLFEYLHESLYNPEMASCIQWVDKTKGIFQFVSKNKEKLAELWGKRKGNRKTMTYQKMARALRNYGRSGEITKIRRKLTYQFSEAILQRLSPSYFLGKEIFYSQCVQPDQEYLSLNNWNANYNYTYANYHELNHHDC
The conditions noted are these: protein: recombinant; tags: N-terminal GST; dsDNA, one strand shown. An outline of the steps: as §1

The next experiment concerns the target ELF4 (Homo sapiens, UniProt Q99607 1-663). The conditions noted are these: protein: recombinant; tags: N-terminal GST; dsDNA, one strand shown. The method, boiled down: as §1
For the next experiment, the target named is T9, ELK4 (Homo sapiens, UniProt P28324-2 1-405).
T9 sequence: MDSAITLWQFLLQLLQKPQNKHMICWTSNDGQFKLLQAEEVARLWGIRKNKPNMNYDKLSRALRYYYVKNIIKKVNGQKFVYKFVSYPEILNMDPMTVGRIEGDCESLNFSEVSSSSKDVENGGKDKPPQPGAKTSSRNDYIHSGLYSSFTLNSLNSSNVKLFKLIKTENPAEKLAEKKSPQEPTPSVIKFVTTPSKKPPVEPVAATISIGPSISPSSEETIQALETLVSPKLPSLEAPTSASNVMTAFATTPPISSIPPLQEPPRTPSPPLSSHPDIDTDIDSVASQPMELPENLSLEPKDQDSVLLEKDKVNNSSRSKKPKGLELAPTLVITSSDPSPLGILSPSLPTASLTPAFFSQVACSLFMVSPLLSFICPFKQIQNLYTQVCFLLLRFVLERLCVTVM
The conditions noted are these: protein: recombinant; tags: N-terminal GST; dsDNA, one strand shown. An outline of the steps:
as §1

The target of the next experiment is T10, ETV2 (Homo sapiens, UniProt O00321 1-342).
T10 sequence: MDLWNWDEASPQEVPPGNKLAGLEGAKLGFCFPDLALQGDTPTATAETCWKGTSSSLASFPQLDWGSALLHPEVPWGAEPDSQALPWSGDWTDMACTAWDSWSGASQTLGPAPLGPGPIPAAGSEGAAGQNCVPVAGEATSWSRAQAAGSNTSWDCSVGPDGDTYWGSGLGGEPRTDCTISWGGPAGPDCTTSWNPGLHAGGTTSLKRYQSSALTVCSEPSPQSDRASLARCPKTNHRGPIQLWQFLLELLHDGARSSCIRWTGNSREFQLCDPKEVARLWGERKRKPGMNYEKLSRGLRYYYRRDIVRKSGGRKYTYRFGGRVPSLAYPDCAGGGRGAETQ
The conditions noted are these: protein: recombinant; tags: N-terminal GST; dsDNA, one strand shown. The method, boiled down: as §1

The target of a further experiment is T11, ELF3 (Homo sapiens, UniProt P78545 1-371).
T11 sequence: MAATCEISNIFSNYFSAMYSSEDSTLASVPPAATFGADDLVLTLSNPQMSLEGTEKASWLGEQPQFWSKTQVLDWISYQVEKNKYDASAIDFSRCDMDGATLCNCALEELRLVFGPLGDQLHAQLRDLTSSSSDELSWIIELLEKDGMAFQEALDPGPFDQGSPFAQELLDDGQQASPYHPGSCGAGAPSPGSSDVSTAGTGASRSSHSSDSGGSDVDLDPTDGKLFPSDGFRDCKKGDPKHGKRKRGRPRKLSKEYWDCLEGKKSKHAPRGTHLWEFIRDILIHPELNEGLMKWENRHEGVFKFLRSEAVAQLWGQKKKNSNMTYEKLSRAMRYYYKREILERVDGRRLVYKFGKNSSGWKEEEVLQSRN
The conditions noted are these: protein: recombinant; tags: N-terminal GST; dsDNA, one strand shown. The method, boiled down:
as §1

Another experiment concerns the target CRX (Homo sapiens, UniProt O43186 1-299). The conditions noted are these: protein: recombinant; tags: N-terminal GST; dsDNA, one strand shown. The method, boiled down: as §1
For the next experiment, the target named is ETV1 (Homo sapiens, UniProt P50549 1-477). The conditions noted are these: protein: recombinant; tags: N-terminal GST; dsDNA, one strand shown. An outline of the steps:
as §1

Sequence of ETV5 (P41161 whole entry): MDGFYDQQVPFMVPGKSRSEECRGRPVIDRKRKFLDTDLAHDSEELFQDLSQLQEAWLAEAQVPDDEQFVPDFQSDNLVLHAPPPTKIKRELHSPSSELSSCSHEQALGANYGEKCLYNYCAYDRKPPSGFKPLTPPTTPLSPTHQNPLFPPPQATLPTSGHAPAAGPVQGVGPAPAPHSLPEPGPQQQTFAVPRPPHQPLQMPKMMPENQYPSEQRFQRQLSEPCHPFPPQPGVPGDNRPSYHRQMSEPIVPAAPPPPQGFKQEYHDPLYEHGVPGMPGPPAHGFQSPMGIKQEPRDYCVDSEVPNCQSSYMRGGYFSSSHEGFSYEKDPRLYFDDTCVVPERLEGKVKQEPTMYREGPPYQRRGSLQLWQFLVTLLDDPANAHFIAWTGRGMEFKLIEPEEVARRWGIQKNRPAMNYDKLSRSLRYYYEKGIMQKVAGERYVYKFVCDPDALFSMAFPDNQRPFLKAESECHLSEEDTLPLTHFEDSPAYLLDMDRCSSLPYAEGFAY
Sequence of ETV1 (P50549 whole entry): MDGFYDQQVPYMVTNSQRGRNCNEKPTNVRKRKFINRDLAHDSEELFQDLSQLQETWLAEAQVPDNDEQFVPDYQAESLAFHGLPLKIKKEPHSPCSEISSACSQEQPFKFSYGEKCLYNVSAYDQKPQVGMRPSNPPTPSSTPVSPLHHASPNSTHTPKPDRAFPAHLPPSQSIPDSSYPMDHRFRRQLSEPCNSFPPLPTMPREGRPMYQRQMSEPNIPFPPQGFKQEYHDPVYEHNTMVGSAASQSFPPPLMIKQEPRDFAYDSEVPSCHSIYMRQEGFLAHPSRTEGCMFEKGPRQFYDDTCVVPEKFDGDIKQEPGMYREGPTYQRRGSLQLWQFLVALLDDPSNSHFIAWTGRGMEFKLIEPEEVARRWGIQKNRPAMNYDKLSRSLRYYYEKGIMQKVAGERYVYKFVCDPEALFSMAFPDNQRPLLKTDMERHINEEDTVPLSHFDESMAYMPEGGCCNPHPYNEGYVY
Sequence of HSF1 (Q00613 whole entry): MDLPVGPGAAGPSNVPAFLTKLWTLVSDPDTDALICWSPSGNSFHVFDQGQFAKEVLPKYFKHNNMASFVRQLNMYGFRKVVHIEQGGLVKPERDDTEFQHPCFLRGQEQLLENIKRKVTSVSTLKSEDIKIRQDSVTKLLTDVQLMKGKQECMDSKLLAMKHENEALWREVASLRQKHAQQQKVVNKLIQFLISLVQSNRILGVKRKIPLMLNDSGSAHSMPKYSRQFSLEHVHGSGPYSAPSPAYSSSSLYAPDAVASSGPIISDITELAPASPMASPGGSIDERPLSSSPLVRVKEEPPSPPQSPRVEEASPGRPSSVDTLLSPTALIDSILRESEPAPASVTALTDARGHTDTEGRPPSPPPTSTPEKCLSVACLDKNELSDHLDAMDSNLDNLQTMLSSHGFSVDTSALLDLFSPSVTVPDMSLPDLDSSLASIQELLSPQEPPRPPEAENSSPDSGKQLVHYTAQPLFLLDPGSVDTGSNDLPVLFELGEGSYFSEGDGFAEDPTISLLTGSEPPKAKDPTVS
Sequence of ELF4 (Q99607 whole entry): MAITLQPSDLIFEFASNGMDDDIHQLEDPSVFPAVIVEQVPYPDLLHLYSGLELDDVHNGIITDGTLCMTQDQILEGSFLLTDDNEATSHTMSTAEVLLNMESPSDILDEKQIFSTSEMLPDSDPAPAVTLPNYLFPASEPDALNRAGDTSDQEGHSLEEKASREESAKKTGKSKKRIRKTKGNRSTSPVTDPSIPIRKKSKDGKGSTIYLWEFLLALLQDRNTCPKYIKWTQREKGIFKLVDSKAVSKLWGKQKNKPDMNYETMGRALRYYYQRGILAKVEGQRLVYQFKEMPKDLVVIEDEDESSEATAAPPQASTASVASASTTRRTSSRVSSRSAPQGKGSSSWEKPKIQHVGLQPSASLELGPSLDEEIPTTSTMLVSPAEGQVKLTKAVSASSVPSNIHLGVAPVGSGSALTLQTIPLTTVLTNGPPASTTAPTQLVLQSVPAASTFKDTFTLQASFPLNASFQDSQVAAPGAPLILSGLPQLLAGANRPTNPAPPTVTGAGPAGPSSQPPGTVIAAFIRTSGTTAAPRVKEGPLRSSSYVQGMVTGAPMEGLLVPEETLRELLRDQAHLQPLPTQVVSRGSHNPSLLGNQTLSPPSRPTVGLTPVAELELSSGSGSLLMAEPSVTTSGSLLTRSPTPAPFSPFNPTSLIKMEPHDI
Sequence of SPIB (Q01892 whole entry): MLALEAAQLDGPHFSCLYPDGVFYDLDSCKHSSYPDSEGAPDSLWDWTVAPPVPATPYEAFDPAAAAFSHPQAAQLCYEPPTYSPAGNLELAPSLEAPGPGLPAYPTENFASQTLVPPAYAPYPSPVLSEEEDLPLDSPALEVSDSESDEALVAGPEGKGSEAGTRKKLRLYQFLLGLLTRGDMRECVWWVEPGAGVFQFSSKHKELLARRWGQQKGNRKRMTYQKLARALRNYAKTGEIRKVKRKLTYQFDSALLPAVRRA
Sequence of ELF1 (P32519 whole entry): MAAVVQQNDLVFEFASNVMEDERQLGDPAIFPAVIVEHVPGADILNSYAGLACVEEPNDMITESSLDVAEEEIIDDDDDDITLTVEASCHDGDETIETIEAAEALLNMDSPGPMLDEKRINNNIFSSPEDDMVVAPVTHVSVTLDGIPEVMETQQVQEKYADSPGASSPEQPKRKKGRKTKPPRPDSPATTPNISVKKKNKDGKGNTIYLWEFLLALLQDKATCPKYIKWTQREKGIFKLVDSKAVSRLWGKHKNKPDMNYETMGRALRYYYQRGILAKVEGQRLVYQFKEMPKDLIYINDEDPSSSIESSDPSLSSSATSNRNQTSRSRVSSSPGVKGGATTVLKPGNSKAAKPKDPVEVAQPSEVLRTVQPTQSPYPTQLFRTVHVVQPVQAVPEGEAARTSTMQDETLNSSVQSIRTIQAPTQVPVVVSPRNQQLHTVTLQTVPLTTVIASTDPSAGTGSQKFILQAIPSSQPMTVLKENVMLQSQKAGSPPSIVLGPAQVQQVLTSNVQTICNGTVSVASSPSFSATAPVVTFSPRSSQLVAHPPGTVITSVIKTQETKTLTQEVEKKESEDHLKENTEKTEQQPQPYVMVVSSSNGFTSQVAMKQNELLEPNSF
Sequence of CRX (O43186 whole entry): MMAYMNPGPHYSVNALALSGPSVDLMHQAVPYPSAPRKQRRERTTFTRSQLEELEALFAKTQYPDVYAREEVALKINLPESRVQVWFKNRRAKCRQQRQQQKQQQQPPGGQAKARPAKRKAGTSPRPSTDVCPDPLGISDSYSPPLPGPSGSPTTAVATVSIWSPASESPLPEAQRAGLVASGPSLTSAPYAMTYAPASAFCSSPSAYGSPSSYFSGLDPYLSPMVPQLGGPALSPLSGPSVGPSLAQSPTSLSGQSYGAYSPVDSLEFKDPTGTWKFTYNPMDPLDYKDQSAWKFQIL

TTTGGT: the binding signal with FLI1 was 1.48 fold enrichment (6-mer frequency, TF over GST control); with ELK1, 1.29 fold enrichment (6-mer frequency, TF over GST control); with GABPA, 1.42 fold enrichment (6-mer frequency, TF over GST control); with ERG, 1.31 fold enrichment (6-mer frequency, TF over GST control); in the experiment with ELF1, 1.32 fold enrichment (6-mer frequency, TF over GST control); with EHF, 1.36 fold enrichment (6-mer frequency, TF over GST control). Besides, the binding signal was 1.27 fold enrichment (6-mer frequency, TF over GST control) in the experiment with SPI1; 1.3 fold enrichment (6-mer frequency, TF over GST control) in the experiment with SPIB; 1.37 fold enrichment (6-mer frequency, TF over GST control) in the experiment with ELK3; 1.37 fold enrichment (6-mer frequency, TF over GST control) with FEV; 1.29 fold enrichment (6-mer frequency, TF over GST control) in the experiment with ETV5; 1.36 fold enrichment (6-mer frequency, TF over GST control) with HSF1. Also, the binding signal with SPIC is 1.37 fold enrichment (6-mer frequency, TF over GST control); with ELF4 it was 1.3 fold enrichment (6-mer frequency, TF over GST control); in the experiment with ELK4 it was 1.44 fold enrichment (6-mer frequency, TF over GST control); in the experiment with ETV2 it was 1.43 fold enrichment (6-mer frequency, TF over GST control); with ELF3 it was 1.17 fold enrichment (6-mer frequency, TF over GST control); with CRX, 1.51 fold enrichment (6-mer frequency, TF over GST control). For the same sequence, the binding signal with ETV1 is 1.36 fold enrichment (6-mer frequency, TF over GST control).
